According to PubChem BioAssay AID1159580 (chemical genetic matrix, 2015):
Out of some 5,500 compounds screened, about 2,000 (36%) were called active. About 18% were inconclusive and are not listed. No stated cut-off is given here; in the data, active means normalized growth mostly below about 0.91 (no sharp cut-off); inconclusive means no clear call, values can overlap the other calls; inactive means mostly above about 0.92. The list shows a part of the results.

Assay: chemical genetic growth profiling, strain panel (AID 1159580);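 further: tested at 20 µM; growth read once vehicle control cultures reached saturation at 30 °C; 1 = growth at the plate median or of vehicle wells; lower values mean less growth of the strain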
Settings: growth OD

Measured: normalized growth

COc1ccc2c3c([nH]c2c1)C(C)=NCC3
inactive: S. cerevisiae deletion strains, locus YKL009W, strain mrt4, active compounds read low 1.02 | S. cerevisiae deletion strains, locus YKL068W, active compounds read low 0.999 | S. cerevisiae deletion strains, locus YKL085W, strain MDH1 (second series), active compounds read low 0.996 | S. cerevisiae deletion strains, locus YKL085W, strain MDH1, active compounds read low 0.996 | S. cerevisiae deletion strains, locus YKL160W, strain elf1, active compounds read low 1.01 | S. cerevisiae deletion strains, locus YKL190W, strain CNB1, active compounds read low 1.01 | S. cerevisiae deletion strains, locus YKR001C, strain vps1, active compounds read low 0.975 | S. cerevisiae deletion strains, locus YKR026C, strain gcn3, active compounds read low 1.01 | S. cerevisiae deletion strains, locus YKR091W, strain srl3, active compounds read low 0.999 | S. cerevisiae deletion strains, locus YLL001W, strain dnm1, active compounds read low 1.01 | S. cerevisiae deletion strains, locus YLL026W, active compounds read low 0.987 | S. cerevisiae deletion strains, locus YLL041C, strain sdh2, active compounds read low 1.01 | S. cerevisiae deletion strains, locus YLR027C, strain aat2, active compounds read low 1 | S. cerevisiae deletion strains, locus YLR039C, strain RIC1, active compounds read low 1.02 | S. cerevisiae deletion strains, locus YLR058C, strain SHM2, active compounds read low 1.01 | S. cerevisiae deletion strains, locus YLR102C, strain apc9, active compounds read low 0.987 | S. cerevisiae deletion strains, locus YLR113W, strain HOG1, active compounds read low 0.993 | S. cerevisiae deletion strains, locus YLR221C, strain rsa3, active compounds read low 1 | S. cerevisiae deletion strains, locus YLR258W, strain gsy2, active compounds read low 0.999 | S. cerevisiae deletion strains, locus YLR262C, strain YPT6 (second series), active compounds read low 0.983 | S. cerevisiae deletion strains, locus YLR262C, strain YPT6, active compounds read low 1.03 | S. cerevisiae deletion strains, locus YLR268W, strain sec22, active compounds read low 0.979 | S. cerevisiae deletion strains, locus YLR320W, strain mms22, active compounds read low 0.988 | S. cerevisiae deletion strains, locus YLR330W, strain CHS5, active compounds read low 1 | S. cerevisiae deletion strains, locus YLR342W, strain FKS1 (second series), active compounds read low 1.01 | S. cerevisiae deletion strains, locus YLR342W, strain FKS1, active compounds read low 0.972 | S. cerevisiae deletion strains, locus YLR357W, strain rsc2, active compounds read low 0.991 | S. cerevisiae deletion strains, locus YLR370C, strain arc18, active compounds read low 1 | S. cerevisiae deletion strains, locus YLR371W, strain rom2, active compounds read low 0.976 | S. cerevisiae deletion strains, locus YLR384C, strain iki3, active compounds read low 1 | S. cerevisiae deletion strains, locus YLR418C, strain cdc73, active compounds read low 0.98 | S. cerevisiae deletion strains, locus YML016C, strain PPZ1, active compounds read low 1 | S. cerevisiae deletion strains, locus YML032C, strain rad52, active compounds read low 0.993 | S. cerevisiae deletion strains, locus YML120C, strain ndi1, active compounds read low 0.986 | S. cerevisiae deletion strains, locus YML124C, strain tub3, active compounds read low 0.987 | S. cerevisiae deletion strains, locus YMR058W, strain fet3, active compounds read low 1.02 | S. cerevisiae deletion strains, locus YMR078C, strain ctf18, active compounds read low 0.996 | S. cerevisiae deletion strains, locus YMR125W, strain sto1, active compounds read low 1 | S. cerevisiae deletion strains, locus YMR129W, active compounds read low 0.981 | S. cerevisiae deletion strains, locus YMR205C, strain PFK2, active compounds read low 1.01 | S. cerevisiae deletion strains, locus YMR223W, strain ubp8, active compounds read low 0.99 | S. cerevisiae deletion strains, locus YMR231W, strain pep5, active compounds read low 0.999 | S. cerevisiae deletion strains, locus YMR263W, strain SAP30, active compounds read low 1.01 | S. cerevisiae deletion strains, locus YMR307W, strain GAS1, active compounds read low 1.04 | S. cerevisiae deletion strains, locus YNL067W, strain RPL9B, active compounds read low 0.999 | S. cerevisiae deletion strains, locus YNL071W, strain lat1, active compounds read low 1 | S. cerevisiae deletion strains, locus YNL128W, strain TEP1, active compounds read low 1.01 | S. cerevisiae deletion strains, locus YNL153C, strain GIM3, active compounds read low 0.997 | S. cerevisiae deletion strains, locus YNL183C, strain NPR1, active compounds read low 0.934 | S. cerevisiae deletion strains, locus YNL209W, strain ssb2, active compounds read low 1 | S. cerevisiae deletion strains, locus YNL233W, strain BNI4, active compounds read low 0.999 | S. cerevisiae deletion strains, locus YNL248C, strain rpa49, active compounds read low 1 | S. cerevisiae deletion strains, locus YNL250W, strain rad50, active compounds read low 0.983 | S. cerevisiae deletion strains, locus YNL271C, strain bni1, active compounds read low 0.984 | S. cerevisiae deletion strains, locus YNL298W, strain CLA4, active compounds read low 0.971 | S. cerevisiae deletion strains, locus YNL307C, strain MCK1, active compounds read low 0.987 | S. cerevisiae deletion strains, locus YNL322C, strain KRE1 (second series), active compounds read low 1 | S. cerevisiae deletion strains, locus YNL322C, strain KRE1, active compounds read low 1.01 | S. cerevisiae deletion strains, locus YNR049C, strain mso1, active compounds read low 0.999 | S. cerevisiae deletion strains, locus YNR052C, strain pop2, active compounds read low 0.989 | S. cerevisiae deletion strains, locus YOL006C, strain TOP1, active compounds read low 1.02 | S. cerevisiae deletion strains, locus YOL012C, strain htz1 0.706 | S. cerevisiae deletion strains, locus YOL147C, strain pex11, active compounds read low 0.99 | S. cerevisiae deletion strains, locus YOR001W, strain rrp6, active compounds read low 1.01 | S. cerevisiae deletion strains, locus YOR061W, strain CKA2, active compounds read low 1 | S. cerevisiae deletion strains, locus YOR069W, strain VPS5, active compounds read low 1.01 | S. cerevisiae deletion strains, locus YOR070C, strain gyp1, active compounds read low 0.991 | S. cerevisiae deletion strains, locus YOR080W, strain dia2, active compounds read low 0.997 | S. cerevisiae deletion strains, locus YOR083W, strain WHI5, active compounds read low 0.991 | S. cerevisiae deletion strains, locus YOR106W, strain vam3, active compounds read low 1.01 | S. cerevisiae deletion strains, locus YOR136W, strain idh2, active compounds read low 0.983 | S. cerevisiae deletion strains, locus YOR144C, strain elg1, active compounds read low 0.983 | S. cerevisiae deletion strains, locus YOR184W, strain ser1, active compounds read low 0.994 | S. cerevisiae deletion strains, locus YOR231W, strain MKK1, active compounds read low 0.987 | S. cerevisiae deletion strains, locus YOR265W, strain rbl2, active compounds read low 1 | S. cerevisiae deletion strains, locus YOR270C, strain vph1, active compounds read low 0.997 | S. cerevisiae deletion strains, locus YOR290C, strain snf2, active compounds read low 1.01 | S. cerevisiae deletion strains, locus YOR316C, strain cot1, active compounds read low 0.987 | S. cerevisiae deletion strains, locus YPL051W, strain arl3, active compounds read low 0.999 | S. cerevisiae deletion strains, locus YPL055C, strain LGE1, active compounds read low 1.03 | S. cerevisiae deletion strains, locus YPL078C, strain atp4, active compounds read low 1 | S. cerevisiae deletion strains, locus YPL106C, strain sse1, active compounds read low 0.991 | S. cerevisiae deletion strains, locus YPL240C, strain hsp82, active compounds read low 0.996 | S. cerevisiae deletion strains, locus YPL241C, strain CIN2, active compounds read low 1 | S. cerevisiae deletion strains, locus YPL256C, strain CLN2, active compounds read low 0.976 | S. cerevisiae deletion strains, locus YPR119W, strain clb2, active compounds read low 0.995 | S. cerevisiae deletion strains, locus YPR141C, strain kar3, active compounds read low 0.984 | S. cerevisiae deletion strains, locus YPR163C, strain tif3, active compounds read low 0.99 | S. cerevisiae deletion strains, locus YPR167C, strain met16, active compounds read low 0.991 | S. cerevisiae deletion strains, strain wtn01, active compounds read low 0.977 | S. cerevisiae strains, strain wild type, active compounds read low 1.01
